From the supplement of paper PMC4894684 come the findings set out here.

Where a name gives a salt, the structure may show the parent alone. ± gives the standard deviation of the averaged measurements.

The experiment relates to Toxoplasma gondii RH (in HFF). Description: parasite growth relative to the screen mean (all compounds = 100%); higher = less inhibition of parasite growth. The conditions noted are these: 5 µM; 72 h; oxygen 21 %. The method, boiled down: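 Parasite growth was reported relative to the screen mean. In that scale, the mean of all compounds equals 100%, and values are averaged over two screens. Compounds from 10 mM DMSO stocks were pin-transferred to 5 µM final onto confluent human foreskin fibroblasts in 96-well plates, infected within 2 h with RH β-Gal–GFP Toxoplasma (MOI 1:5) and grown 72 h at 21% O2, with parasite number read by a CPRG β-Gal assay against in-plate standard curves. Uninfected host-cell viability was checked with CellTiter-Blue.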
For the compound `COc1ccc(-n2nc(C(F)(F)F)cc2-c2ccc(Cl)cc2)cc1`, the parasite growth is 117 ± 22%.

The compound `O=[N+]([O-])c1cc(O)c(O)c([N+](=O)[O-])c1` gave a parasite growth of 80.4 ± 42%. On to `COc1cc2c(cc1O)C(CCc1ccc(Cl)cc1)N(C)CC2` (stereo not drawn), for which the parasite growth amounted to 58.7 ± 22%.

`O=C(O)/C=C/CO` [trans-4-Hydroxycrotonic acid] gave a parasite growth of 108 ± 8.3%. For `CN1[C@@H]2CC[C@H]1C[C@@H](OC(=O)c1cc(Cl)cc(Cl)c1)C2` the value was 70.1 ± 18%; for `O=c1[nH]c2ccccc2n1CCCN1CCC(n2c(=O)[nH]c3cc(Cl)ccc32)CC1` [Domperidone], 129 ± 11%; for `CCCN[C@@H]1CCc2c(OC)cccc2[C@@H]1C` [(+)-AJ 76 hydrochloride], 66.5 ± 24%. For the compound `CN1[C@@H]2C[C@@H](OC(=O)[C@H](CO)c3ccccc3)C[C@H]1[C@@H]1O[C@@H]12` [Scopolamine hydrobromide], the parasite growth worked out at 83.5 ± 48%. For `COc1ccc2c(c1)c(CCN1CCOCC1)c(C)n2C(=O)c1cccc(Cl)c1Cl` the value was 145 ± 22%; for `OC1CCCCC1N1CCC(c2ccccc2)CC1` (racemic) [(±)-Vesamicol hydrochloride], 100 ± 8.3%; for `CCCOc1ccc2[nH]cc(C3=CCNCC3)c2n1`, 140 ± 5.8%. `CC1=NN=C(c2ccc(N)cc2)c2cc3c(cc2C1)OCO3` registered a parasite growth of 47.2 ± 4.7%. For `CCN1C[C@]2(COC(=O)c3ccccc3N3C(=O)C[C@H](C)C3=O)CC[C@H](OC)[C@@]34[C@@H]5C[C@H]6[C@H](OC)[C@@H]5[C@](O)(C[C@@H]6OC)[C@](O)([C@@H](OC)[C@H]23)[C@@H]14` [Methyllycaconitine citrate] the value was 83.1 ± 5.7%; for `Cc1nnc2n1-c1sc(CCC(=O)N3CCOCC3)cc1C(c1ccccc1Cl)=NC2`, 132 ± 22%; for `O=c1[nH]oc2c1CCNC2` [THIP hydrochloride], 119 ± 21%. For `CN(C(=O)Cc1ccccc1)C(CN1CCCC1)c1ccccc1` (stereo not drawn) [N-MPPP Hydrochloride] the value was 112.4 ± 0.63%; for `Nc1ccncc1` [4-Aminopyridine], 157 ± 28%. `CN1C[C@H](C(=O)N[C@]2(C)O[C@@]3(O)[C@@H]4CCCN4C(=O)[C@H](Cc4ccccc4)N3C2=O)C[C@@H]2c3cccc4[nH]cc(c34)C[C@H]21` [Dihydroergotamine mesylate]: the parasite growth was 39.27 ± 0.23%. For `NC1(c2ccccc2Cl)CCCCC1=O` (stereo not drawn) [Norketamine hydrochloride] the value was 86.9 ± 27%; for `CC(C)(c1ccc(OCC2CO2)cc1)c1ccc(OCC2CO2)cc1` (stereo not drawn), 157 ± 30%; for `CNCCc1cnc[nH]1` [N α-Methylhistamine dihydrochloride], 102 ± 1.5%. For `CCCCCCC[n+]1ccc(-c2cc[n+](CCCCCCC)cc2)cc1` [DHBP dibromide] the value was 86.1 ± 44%; for `Ic1cncc(OC[C@@H]2CCN2)c1`, 137 ± 16%. For `O=C1CCCN1CC#CCN1CCCC1` [Oxotremorine sesquifumarate] the value was 92 ± 32%; for `NP(N)(=O)NC(=O)c1ccc(F)cc1` [Flurofamide], 90 ± 34%. As to `C=C(C)[C@H]1CN[C@H](C(=O)O)[C@H]1CC(=O)O` [Kainic acid], the parasite growth is 58.7 ± 12%. For `O=Cc1cn(Cc2ccc(Cl)cc2)c2ccccc12` [Oncrasin 1] the value was 113 ± 44%; for `CCCN1CCC[C@@H]2Cc3n[nH]cc3C[C@H]21` [(-)-Quinpirole hydrochloride], 143.8 ± 1.3%; for `O=c1cccc2n1C[C@@H]1CNC[C@H]2C1` [(-)-Cytisine], 128 ± 26%. Regarding `NC(N)=Nc1ccc2[nH]c3c(c2c1)C[C@@]1(O)[C@H]2Cc4ccc(O)c5c4[C@@]1(CCN2CC1CC1)[C@H]3O5` [GNTI dihydrochloride], the parasite growth came to 124 ± 2.5%. For `c1ccc(CC(c2ccccc2)N2CCCCC2)cc1` (racemic) [(±)-1-(1,2-Diphenylethyl)piperidine maleate] the value was 124 ± 20%; for `Cc1ncc(CN2CC=C(c3ccccc3)CC2)c(N)n1`, 135 ± 13%.

The compound `C[C@H](N)Cn1ccc2cc(F)c(Cl)cc21` [Ro 60-0175 fumarate] showed a parasite growth of 115 ± 28%.

As to `NCCc1c[nH]c2ccc(C(N)=O)cc12` [5-Carboxamidotryptamine maleate], the parasite growth was 158 ± 72%. For `NCc1cc(O)no1` [Muscimol] the value was 154 ± 28%. For `CCCN(CCC)C1CCc2ccc(O)cc2C1` (stereo not drawn) [7-Hydroxy-DPAT hydrobromide] the value was 67.2 ± 33%; for `CN1CCc2cc3c(cc2C1C1OC(=O)c2c1ccc1c2OCO1)OCO3` (single isomer, unassigned; (+)) [(+)-Bicuculline], 141 ± 54%. For `CCOC(=O)c1ncn2c1[C@@H]1CCCN1C(=O)c1cc(OC)ccc1-2` the value was 93.9 ± 12%.
